Source: PubChem BioAssay (several laboratories)
Sampled rows, rich in hits. Any-hit rate of the full collection: about 2.9%.
PG9 Ab binder: binders of HIV-1 gp120 antibody PG9, primary screen, biochemical, TR-FRET; HIV-1 gp120 / PG9 antibody interaction; TR-FRET gp120-PG9 antibody binding; inhibition, % at 6.7 µM; 360,000 tested, 0.43% active; AID 624416, 2012; in the data active means inhibition above about 8.5%
SKN-1 block: suppressors of acrylamide-induced Pgst-4::GFP reporter in worms, primary screen, SKN-1 inhibitor project, whole organism, uHTS, GFP/RFP fluorescence ratio, strain VP596 | 360,000 tested, 0.49% active | AID 624304, 2012 | inhibition, % at 21.8 µM | C. elegans VP596 Pgst-4::GFP/RFP ratio, 24 h;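 active means interference check ratio from 0.5 to 1.5 plus GFP to RFP signal ratio inhibition reaching or exceeding a fixed threshold, cut at about 30% in these data, passing the limit was not always enough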
NR1D1 modulator: modulators of Rev-erb alpha DNA binding, primary screen, biochemical, FITC-DNA, fluorescence polarization, uHTS; 370,000 tested, 0.79% active; AID 1259318, 2017; Rev-erbα–FITC-DNA binding, 90 min; activity, % at 10 µM; Nuclear receptor subfamily 1 group D member 1 (Homo sapiens), P20393;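 active means activity above about 14%, limit read from the data; passing the limit was not always enough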;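 further: 0% = DMSO wells with 35 nM protein and 100% = DMSO wells with 750 nM protein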
Target sequence (P20393 whole entry, looked up): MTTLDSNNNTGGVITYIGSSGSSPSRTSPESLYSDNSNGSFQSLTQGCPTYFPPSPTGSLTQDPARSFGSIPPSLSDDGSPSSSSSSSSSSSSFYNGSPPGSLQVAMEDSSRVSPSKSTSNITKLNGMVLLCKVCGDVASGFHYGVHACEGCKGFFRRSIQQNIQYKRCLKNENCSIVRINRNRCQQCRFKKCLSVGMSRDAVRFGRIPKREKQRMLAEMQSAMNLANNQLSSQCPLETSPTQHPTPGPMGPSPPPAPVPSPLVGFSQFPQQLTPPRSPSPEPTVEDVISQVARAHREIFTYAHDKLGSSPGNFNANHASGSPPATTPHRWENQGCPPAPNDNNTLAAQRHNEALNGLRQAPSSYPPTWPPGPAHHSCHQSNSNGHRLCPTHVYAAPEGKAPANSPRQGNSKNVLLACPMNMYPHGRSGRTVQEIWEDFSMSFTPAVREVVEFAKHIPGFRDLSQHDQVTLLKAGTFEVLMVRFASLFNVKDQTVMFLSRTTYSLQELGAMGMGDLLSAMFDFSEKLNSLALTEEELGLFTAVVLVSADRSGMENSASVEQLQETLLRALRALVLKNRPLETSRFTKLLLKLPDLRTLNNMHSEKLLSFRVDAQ
EP2 antag: human EP2 receptor antagonists, primary screen, TR-FRET cAMP, C6 glioma cells; 260,000 tested, 0.52% active; AID 1422, 2008; C6 glioma cells expressing human EP2; cells stimulated with saturating PGE2; Prostaglandin E2 receptor EP2 subtype (Homo sapiens), P43116; inhibition, % at 25 µM;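 active means percent inhibition above 40 after rounding to a whole number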;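 further: rat C6 glioma host cells with rolipram phosphodiesterase inhibitor present; the protocol text gives 20 µM as final concentration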
RAM inhibit: inhibitors of the yeast RAM network, primary screen, dse1pr::URA3 reporter, 5-FOA selection | S. cerevisiae dse1pr::URA3 reporter, 5-FOA growth OD615, 2 d; analog-sensitive cbk1-as2 kinase mutant strain | inhibition, % at 50 µM | 190,000 tested, 1.8% active | AID 868, 2007;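 active means inhibition above a set limit, 3 SD over mean compound inhibition, cut at about 8.4% in these data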;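 further: 0% = DMSO-only wells with no growth and 100% = 10 µM 1-NA-PP1 full growth; inhibition rescues growth on 5-FOA so higher OD means more RAM inhibition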
EP2 mod: EP2 receptor modulators, cAMP readout, primary screen, cell-based, HTRF cAMP, PGE2 stimulation; Prostaglandin E2 receptor EP2 subtype (Homo sapiens), P43116; 260,000 tested, 0.83% active; EP2-expressing cells, cAMP HTRF FRET, PGE2 co-stimulation; induction, % at 25 µM; AID 940, 2007;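 active means compounds whose cAMP rise, as percent of the full-agonist control response, exceeds 60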;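 further: rat C6 glioma line stably carrying human EP2 under a CMV promoter; the protocol text gives 20 µM as final concentration; 100% = response of wells given 1 µM PGE2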
PG9 bind confirm: binders of anti-gp120 antibody PG9, confirmation, biochemical, TR-FRET; TR-FRET PG9 antibody binding; 1,500 tested, 90% active; shares compounds with PG9 Ab binder; inhibition, % at 6.7 µM; AID 651571, 2012; in the data active means inhibition above about 9%
PGV04 Ab binding: binders of control antibody PGV04, counter-screen for PG9 antibody binder project, biochemical, TR-FRET, distinct HIV envelope site; shares compounds with PG9 Ab binder; TR-FRET PGV04 antibody-gp120 binding; inhibition, % at 6.7 µM; 1,500 tested, 95% active; in the data active means inhibition above about 9.5%
Numbers without * were called inactive; . = no result shown.

SMILES	PG9 Ab binder	SKN-1 block	NR1D1 modulator	EP2 antag	RAM inhibit	EP2 mod	PG9 bind confirm	PGV04 Ab binding
O=C(COc1ccc(Br)cc1Br)NC(=S)Nc1cccc(CO)c1	-3	-2	4	10	4	-66	.	.
CC1(C)CC(N(Cc2cccnc2)Cc2cccc3cccnc23)CC(C)(C)N1	.	.	.	2	.	-31	.	.
Cc1ccccc1C(=O)Nc1nnc(S(=O)(=O)N2CCCCC2)s1	24*	-2	-4	.	.	.	32*	40*
Cc1ccc(NCc2nnc(SCC(=O)N3CCCC(C)C3)n2C)cc1 (stereo not drawn)	.	.	.	9	.	-2	.	.
Cc1cc(Br)cn2cc(C(=O)O)nc12	16*	-1	-1	19	2	48	21*	26*
Cn1c(=S)[nH]c2c(c1=O)C(C)(C)Cc1ccccc1-2	17*	9	-5	22	3	52	11*	11*
Cc1ccc(NC(=O)CNC(=O)c2sc3ccccc3c2Cl)nc1	15*	21	14	.	.	.	13*	28*
CCOC(=O)CCc1c(C)c(C#N)c2nc3ccccc3n2c1-n1cnc2ccccc21	17*	4	19	9	1	-3	22*	27*
COc1ccccc1C1/C(=C(\O)c2ccc3c(c2)OCCO3)C(=O)C(=O)N1Cc1cccnc1 (stereo not drawn)	14*	-2	7	.	.	.	12*	18*
CCN(c1ccccc1)S(=O)(=O)c1ccc2[nH]cc(C(=O)N3CCOCC3)c(=O)c2c1	9.1*	-11	-6	3	-1	16	8	9.9*
CCN(CC)c1nc(NC(C)=O)nc(N(C)C)n1	.	.	.	9	.	-19	.	.
Cc1nc(C)n(CCC(=O)N2CCC(C(=O)c3nc4ccccc4s3)CC2)n1	.	.	.	.	.	-9	.	.
Cc1cccc(C(=O)NCC(=O)OCC(=O)c2ccc(Br)s2)c1	8.8*	5	6	.	.	.	14*	21*
COC(C(=O)N1CCC(c2ccc3c(c2)OCO3)CC1)c1ccccc1 (stereo not drawn)	.	.	.	.	.	-39	.	.
CC(=O)N1CCCc2cc(C(O)CN3CCN(c4ccc(Cl)cc4)CC3)ccc21 (stereo not drawn)	.	.	.	2	.	-12	.	.
Cc1cc(C)c2c(=N)c3ccccc3n(CCCCCCCCn3c4ccccc4c(=N)c4c(C)cc(C)nc43)c2n1	9.7*	0	-28	.	.	.	28*	33*
O=C(NCCN1CCOCC1)C(=O)Nc1cccc(Cl)c1	.	.	.	13	.	14	.	.
CCc1c(C)nc(NC2CCN(C(=O)c3ccc4c(c3)OCO4)CC2)[nH]c1=O	.	.	.	.	.	-9	.	.
Cc1sc2nc(SCC(=O)NCCO)n(-c3ccccc3)c(=O)c2c1C	-1	7	0	11	3	10	.	.
Cc1cc(C)c2c(c1)cc(C)c1nn(Cc3ccncc3)c(=O)n12	.	.	.	.	.	-8	.	.
C=CCN(c1ccc(C(=O)Nc2ccc(C)cc2)cc1)S(C)(=O)=O	1	-13	8	6	3	-23	.	.
CC(=O)c1cccc(NC(=O)CSc2ccc(-c3sc(C)nc3C)nn2)c1	0	14	1	.	.	.	.	.
O=C1C(=O)N(Cc2cccnc2)C(c2cccc(Br)c2)/C1=C(/O)c1ccc2c(c1)OCO2 (stereo not drawn)	37*	-6	6	.	.	.	39*	46*
